PINK1 expr mod: modulators of PINK1 expression. PINK1 immunofluorescence, high-content cytometry, 24 h. actives 0.2% (n = 410,000). Potency, µM (highest dose often 76.6 µM), most hits filed as activators. AID 624263; active = well fitted activation curve with a large enough effect; inconclusive = small, poorly fitted or top-dose-only effect; cell line not stated here; note: nearly all actives have a fitted effect of over 65% in size
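Readout is PINK1 immunofluorescence, quantified alongside mitochondrial, cell and nuclear markers by laser-scanning microplate cytometry. Cells from a stable line were exposed to compound titrations (5 concentrations) for 24 hours, with CCCP controls.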
RORg inh: blocks mouse ROR gamma transcriptional activity. P51450. Drosophila S2 Gal4-RORgamma UAS-luciferase reporter, 20 h. Potency, µM (series often up to 53.6 µM), usual class: inhibitors. actives 5.4% (n = 310,000). AID 2551; note: nearly all actives have a fitted effect of over 60% in size
Target sequence (P51450 whole entry, looked up, the tested form may be a part): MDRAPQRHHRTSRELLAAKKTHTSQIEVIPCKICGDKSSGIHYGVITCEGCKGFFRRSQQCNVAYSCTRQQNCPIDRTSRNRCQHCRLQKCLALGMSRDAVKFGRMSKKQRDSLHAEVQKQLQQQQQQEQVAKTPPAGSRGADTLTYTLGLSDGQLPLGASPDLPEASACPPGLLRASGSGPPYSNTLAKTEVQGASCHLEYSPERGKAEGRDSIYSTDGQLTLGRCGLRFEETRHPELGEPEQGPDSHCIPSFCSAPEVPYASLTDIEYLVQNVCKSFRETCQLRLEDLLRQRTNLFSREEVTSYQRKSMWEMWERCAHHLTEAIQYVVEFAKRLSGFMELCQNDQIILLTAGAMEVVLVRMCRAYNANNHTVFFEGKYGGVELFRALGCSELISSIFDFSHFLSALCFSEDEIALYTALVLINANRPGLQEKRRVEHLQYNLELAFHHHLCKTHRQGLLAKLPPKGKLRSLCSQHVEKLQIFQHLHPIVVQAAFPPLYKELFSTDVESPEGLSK
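Luciferase reporter read in Schneider cells carrying Gal4-RORγ (mouse) and UAS-Photinus luciferase; cells given compound 1 h before 700 uM copper sulfate induction, then incubated 20 h at ambient temperature.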
Epigenetic derep: derepresses silenced GFP reporter in murine cells. murine LDR cells, GFP reporter derepression, 30 h. Potency, µM (highest dose often 53.9 µM), usual class: activators. actives 0.2% (n = 280,000). AID 1865; note: nearly all actives have a fitted effect of over 60% in size
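Murine LDR cells bearing a silenced CMV-driven GFP reporter were exposed to compound for 30 h at 37 C. After PBS washes, GFP-positive cells (20-120 um objects) counted by laser-scanning microplate cytometry.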
VP16 counter: inhibits Gal4-VP16 luciferase reporter, ROR gamma counter-screen; Drosophila S2 Gal4-VP16 UAS-luciferase, luminescence, 20 h; Potency, µM (highest dose often 53.6 µM), actives largely listed as inhibitors; actives 3.5% (n = 310,000); AID 2546;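 note: Gal4-VP16 expression switched on by copper sulfate through the metallothionein promoter; nearly all actives have a fitted effect of over 50% in size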
Sfp inh: blocks B. subtilis Sfp PPTase activity; Q9F4F7; Biochemical Sfp PPTase activity, qHTS; Potency, µM, usual class: inhibitors; actives 3.5% (n = 310,000); AID 1490;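 note: the enzyme is Sfp with the accession as filed and its product quenches rhodamine fluorescence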
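Step 1, compound plus 15 nM Sfp-PPTase, 15 min, room temperature. Step 2, add rhodamine-CoA (5 uM) and BHQ-2-YbbR (12.5 uM). Step 3, read 525/598 nm fluorescence at 0 and 30 min.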
ClpP mod: qHTS Assay for Activators of ClpP. ATP-dependent Clp protease proteolytic subunit (Bacillus subtilis (strain 168)), P80244. purified B. subtilis ClpP, FRET peptide cleavage, 20 min. Potency, µM (doses to about 57.5 µM). actives 1.9% (n = 340,000); active = well fitted falling curve with a large enough effect; inconclusive = small, poorly fitted or top-dose-only effect; inactive = no such curve, though single readings can be large or run the other way; note: the source files actives as falling curves though it sought activators and does not explain the sign; nearly all actives have a fitted effect of over 65% in size
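FRET quenching reversal measured ClpP activation: 10 microg/mL B. subtilis ClpP at pH 8 with the FRET-FV decapeptide, read at 430 nm after 320 nm excitation. The 20-min minus 0-min signal was scaled between DMSO/no-enzyme wells and ADEP (5.8 microM final).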
Numbers stand for hits; – = inactive; ? = inconclusive; · = no result shown; ! = not active in a repeat; [ ] = remark or other dose. Sampled rows, rich in hits. Any-hit rate of the full collection: about 8.1%. Unless noted, calls come from the whole dose curve; as a rule, active = well fitted curve in the direction sought with a large enough effect; inconclusive = small, poorly fitted or top-dose-only effect, or another doubt; inactive = no such curve, though single readings can be large; an effect the other way counts as inactive or inconclusive.

SMILES	PINK1 expr mod	RORg inh	Epigenetic derep	VP16 counter	Sfp inh	ClpP mod
O=C(NCc1ccccc1)c1csc2c1CCCCC2	–	–	–	–	–	–
CC(C)Cn1c(C(C)C)nc([N+](=O)[O-])c1S(=O)(=O)c1ccc(F)cc1	–	11.2µM	–	?	–	–
COc1nc(-c2ccccc2)ccc1-c1noc(-c2cccs2)n1	–	·	·	·	·	20µM
Cc1nc2ccccn2c1C(=O)N/N=C/c1ccc([N+](=O)[O-])o1	–	14µM	–	?	–	–
COc1ccc(NC(=O)CSc2nnc(-c3ccco3)c(-c3ccco3)n2)cc1OC	–	?	·	–	35.5µM	·
NNc1ncnc2sc3c(c12)CCC3	–	3.2µM	–	4µM	?	–
CCc1ccc2[nH]c(=O)c(CN(Cc3cccnc3)Cc3nnnn3Cc3ccccc3)cc2c1	–	·	·	·	·	?
O=C(O)c1cc(-c2ccc3c(c2)OCCO3)n[nH]1	–	–	–	–	–	·
c1ccc2nc(-c3nc4ccccc4[nH]3)ccc2c1	–	–[0.365 µM]	–	·	–	32µM
COc1ccccc1CN1CCC2(CC1)c1ccccc1[C@@H](NC(=O)c1ccco1)[C@@H]2OC	–	·	·	·	·	·
Cc1nn(-c2ccccn2)c2nc(-c3cccs3)cc(C(=O)NCc3ccco3)c12	–	14µM	–	?	?	13µM
CN1C(=O)C(O)(CC(=O)/C=C/c2ccco2)c2ccccc21 (stereo not drawn)	–	–	–	?	25µM	·
CCCCNC(=S)NCc1ccc2c(c1)cc(C)n2C	–	11µM	–	?	–	–
O=C(NCc1ccco1)c1ccc(Cn2cc([N+](=O)[O-])cn2)o1	–	–	–	–	–	–
CCc1n[n+](CC(=O)c2ccccc2)c(N)s1	–	2.8µM	–	2.2µM	?	·
CO[C@H]1COC(=O)[C@@H](CCSC)NC(=O)C/C=C\[C@@H](C)COC(=O)[C@@H](OCc2ccccc2)/C=C\[C@@H]1C	·	–[10 µM]	–[10.1 µM]	–[10 µM]	–	·
CC1CCN(S(=O)(=O)c2ccc(NC(=O)C3CSC4(C)CCC(=O)N34)cc2)CC1 (stereo not drawn)	–	·	·	·	·	28µM
Cn1cccc1/C=N/NC(=O)c1ccccn1	–	–	–	–	79µM	–
O=S(=O)(c1ccc(Br)cc1)c1nnn2c1nc(NCCc1ccccc1)c1sccc12	–	·	–	·	·	?
C(=N\Nc1ccc2ccccc2n1)/c1ccc2c(c1)OCCO2	–	2.5µM	–	2µM	–	–
COc1ccc(C(=O)Nc2nc3c(s2)Cc2cc(OC)ccc2-3)cc1	–	?	–	35.5µM	79.4µM	–
COCCCNC(=S)NNC(=O)c1ccc(C(C)(C)C)cc1	–	–	–	–	–	–
Cc1ccc(NC(=S)N=Nc2c(O)[nH]c3ccccc23)cc1	–	0.32µM	–	1.3µM	–	·
CCN(CC)CCN(C(=O)c1cc2c(ccc3ccccc32)oc1=O)c1nc2cc3c(cc2s1)OCCO3	–	–	·	?	40µM	–
Cc1c(C(=O)N/N=C/c2c(O)ccc3ccccc23)nnn1-c1nonc1N	–	4.5µM	·	7.1µM	–	–
SMILES	PINK1 expr mod	RORg inh	Epigenetic derep	VP16 counter	Sfp inh	ClpP mod
C/C(=N\NC(=S)NC1CCCCC1)c1ccc(O)cc1	–	4.5µM	–	?	79µM	·
CCOC(=O)CSc1nc(-c2ccc(C)cc2C)cc(-c2ccccc2)c1C#N	–	·	–	·	·	–
CCn1c(SCC(=O)OC)nc2sc3c(c2c1=O)CCC3	–	–	–	–	–	–
CCOc1cc(C(=O)NC(=S)Nn2cnnc2)cc(OCC)c1OCC	–	–	–	–	–	–
COc1ccc(CCNC(=O)C2(c3cccs3)CCOCC2)cc1OC	–	·	–	·	·	–
CNc1c(Br)cc(C=O)cc1Br	–	·	·	·	·	–
O=C(Cc1ccc(Oc2ccccc2)cc1)NO	–	·	·	·	·	–
CC(C)C1Cc2[nH]c(=O)c(C(=O)O)cc2CO1 (stereo not drawn)	–	–	–	–	–	35µM
Cc1ccc(NC(=O)c2cc(-c3cccs3)nc3ccccc23)nc1	–	–	–	–	–	·
CCOC(=O)c1cc(C#N)c(N)nc1C	–	–	–	–	–	22.4µM
CC[C@H](NC(=O)[C@H](CCCN=C(N)N)NC(=O)[C@H](Cc1c[nH]c2ccccc12)NC(=O)[C@@H](N)CS)C(=O)N[C@@H](CCCN=C(N)N)C(=O)N[C@@H](Cc1ccc(O)cc1)C(N)=O	·	–	·	–	–	·
COc1ccc2nc(C)c(C(N)=O)cc2c1	–	–	–	–	–	–
Cc1cc(C)cc(NC(=S)NC2CC3CCCC(C2)N3C2CCCC2)c1 (stereo not drawn)	–	35.5µM	–	–	–	–
CC(=O)Nc1cccc(-n2cc3c(c2-c2ccccc2Cl)c(=O)n(C)c(=O)n3C)c1	–	·	–	·	·	28µM
O=C(NCc1cccs1)c1ccc(Cn2c(SCc3ccccc3)nc3cccnc32)cc1	–	·	–	·	·	–
COc1ccc(-c2cc(-c3ccccc3)nc(SCC(=O)Nc3ccccc3F)c2C#N)cc1	–	·	?	·	·	?
Cc1cc(C)c(S(=O)(=O)Nc2c(C)[nH]c(=O)[nH]c2=O)c(C)c1	·	?	–	–	–	–
CC(C)c1c(C(=O)NCc2ccccn2)cnn1-c1nccc(-c2ccccc2F)n1	–	·	·	·	·	·
CCOC(=O)c1sc2cccc(F)c2c1S(=O)(=O)NCc1ccccc1Cl	–	·	–	·	·	–
CCCCC1=CC2=C(c3ccco3)C(=O)C(C)(OC(=O)c3ccc(OC)cc3)C(=O)C2=CN1CCc1ccccn1 (stereo not drawn)	–	–	–	–	56µM!	–

Compound activity (PubChem BioAssay)
